# Compound activity deposited in PubChem by National Center for Advancing Translational Sciences (NCATS).
# ELG1 genotox = genotoxicity induction in ELG1-luciferase HEK293T cells; HEK293T ELG1-luciferase reporter, luminescence, 16 h; Potency, µM (series often up to 46 µM), hits mostly activators; hit rate 1.3% among 330,000; further: nearly all actives have a fitted effect of over 60% in size
#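 Genotoxicity was scored as increased ELG1-luciferase reporter signal, measured by ONE-Glo luminescence (30 min, room temperature). Compound or vehicle exposure of the HEK293T reporter cells lasted 16 hr at 37°C.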
# Rab9 prom act = activators of Rab9 promoter. Huh7 Rab9 promoter-luciferase reporter, luminescence, 24 h. Potency, µM (highest dose often 9.22 µM), hits mostly activators. hit rate 2.8% among 320,000. AID 485297; further: nearly all actives have a fitted effect of over 60% in size
#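 Huh7 cells stably carrying a Rab9 promoter-luciferase reporter, 1500 cells per well in OP-MEM I with 10% FBS, treated with compound 24 hours at 37C. Luciferase activity read by luminescence after 10 minutes with Amplite reagent.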
# FLuc modulator = firefly luciferase modulation, counter-screen for miR-21 project; hit rate 6.9% among 360,000; purified FLuc, Km substrates, luminescence inhibition; Potency, µM (highest dose often 57.5 µM), most hits filed as inhibitors; AID 588342; further: nearly all actives have a fitted effect of over 55% in size
# Target sequence (P08659 whole entry, looked up): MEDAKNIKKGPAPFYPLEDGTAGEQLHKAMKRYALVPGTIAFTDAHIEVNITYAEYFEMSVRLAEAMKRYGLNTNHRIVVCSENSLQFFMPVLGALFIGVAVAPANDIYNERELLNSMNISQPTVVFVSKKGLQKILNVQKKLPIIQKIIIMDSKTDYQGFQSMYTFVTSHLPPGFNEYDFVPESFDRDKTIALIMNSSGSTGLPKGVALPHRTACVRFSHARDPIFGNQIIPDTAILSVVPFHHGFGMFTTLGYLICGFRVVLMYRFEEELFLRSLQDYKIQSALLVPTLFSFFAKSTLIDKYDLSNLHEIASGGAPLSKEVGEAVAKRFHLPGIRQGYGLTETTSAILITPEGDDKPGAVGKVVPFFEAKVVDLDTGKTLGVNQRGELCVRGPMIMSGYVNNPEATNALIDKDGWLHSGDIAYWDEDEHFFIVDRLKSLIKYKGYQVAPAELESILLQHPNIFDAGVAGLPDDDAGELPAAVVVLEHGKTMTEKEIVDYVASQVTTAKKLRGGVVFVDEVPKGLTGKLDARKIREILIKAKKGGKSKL
#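 Biochemical qHTS of compounds, final roughly 60 µM downward over six points, against 10 nM purified firefly luciferase using Km concentrations of substrates (10 uM D-luciferin, 10 uM ATP) in Tris acetate pH 7.5 buffer; luminescence output.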
# NPC1 promoter act = activators of NPC1 promoter; Huh7 NPC1 promoter luciferase reporter, 24 h; Potency, µM (highest dose often 9.22 µM), actives largely listed as activators; hit rate 2.4% among 320,000; AID 485313; further: nearly all actives have a fitted effect of over 60% in size
#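 Luminescence read-out of NPC1 promoter-driven luciferase in stably transfected Huh7 cells; compounds delivered in DMSO and left 24 h at 37C, 5% CO2, qHTS titration format.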
# SMN2 splice up = enhancers of SMN2 splice variant expression; HEK293 SMN2-luciferase splicing reporter, luminescence, 30-36 h; hit rate 2.8% among 210,000; Potency, µM (top dose mostly 46.1 µM), hits mostly activators; further: nearly all actives have a fitted effect of over 55% in size
#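 HEK293 cells carry an SMN2 minigene-luciferase reporter in which exon 7 inclusion puts luciferase in frame. Cells were seeded at 2000 cells/well, attached for 10-12 hours, then exposed to compounds for 30-36 hours at 37C before ONE-Glo luminescence.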
# ELG1 repair inh = ELG1-dependent DNA repair inhibition; HEK293T ELG1-luciferase reporter, luminescence, 16 h; DNA damage induced by 5-fluorouridine; Potency, µM (titrated, usually from 46.1 µM), usual class: inhibitors; hit rate 2.3% among 330,000; AID 504467; further: nearly all actives have a fitted effect of over 55% in size
#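 5-Fluorouridine DNA damage + compound/DMSO, 2,000 cells/well, 16 h, 37 °C/5% CO2. ONE-Glo, 30 min RT, luminescence. Readout = decrease in reporter signal.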
# Hits are given with their value; 0 = inactive; ? = inconclusive; - = no result shown; [ ] = another dose, or the depositor's remark. This is a sample that favours compounds with a hit; in the whole collection about 9.3% have one here. The call rests on the fitted dose curve; in most records, active means well fitted curve in the direction sought with a large enough effect; inconclusive means small, poorly fitted or top-dose-only effect, or another doubt; inactive means no such curve, though single readings can be large; an effect the other way counts as inactive or inconclusive.
SMILES,ELG1 genotox,Rab9 prom act,FLuc modulator,NPC1 promoter act,SMN2 splice up,ELG1 repair inh
CN(C)S(=O)(=O)c1cccc(C(=O)OCC(=O)c2c(N)n(C)c(=O)n(C)c2=O)c1,0,0,0,0,0,0
c1ccc(-c2csc(NC3CCCCC3)n2)cc1,5.2µM,1µM,1.7µM,0.79µM,-,?
OC(CN1CCN(Cc2ccc3c(c2)OCO3)CC1)c1c[nH]c2ccccc12 (stereo unspecified),0,0,0,0,0,13µM
CC(C)(C)OC(=O)NCCCCC1=CC2=CC(=O)C(C)(O)C(=O)C2=CO1 (stereo unspecified),-,-,-,-,0,-
CCc1ccc2nc3n[nH]c(N)c3cc2c1,13µM,2.82µM,4.78µM,?,?,?
CC(C)(C)c1ccc(C(=O)CSc2n[nH]c(=O)[nH]c2=O)cc1,0,0,12µM,0,0,?
Cc1ccc(C(=O)Nc2ccc(N3CCN(C(=O)c4ccco4)CC3)cc2)c(Cl)c1,0,0,?,0,-,18µM
COc1ccc(NC(=O)C(NC(=O)/C=C\c2ccc3c(c2)OCO3)c2ccccc2)cc1 (stereo unspecified),-,-,0,-,2µM,-
CN(C)c1ccc(-c2noc(-c3ccccc3O)n2)cc1,?,?,0.27µM,0.71µM,0,?
CCNC(=O)/C(C#N)=C/c1c(N2CCN(C)CC2)nc2c(C)cccn2c1=O,0,0,0,0,-,0
O=[N+]([O-])c1ccc(N=Nc2c(Cl)cc(O)cc2Cl)cc1,0,0,2.7µM,0,-,?
O=C(c1ccc2c(c1)OCO2)N1CCCc2ccccc21,?,0,?,0,-,?
CCC(=O)Nc1cccc(-n2nnnc2SCC(=O)c2ccc(C)c(C)c2)c1,0,0,15.1µM,0,0,0
O=C(Nc1cccc(C(F)(F)F)c1)Nc1cccs1,-,-,12µM,-,0,-
COC(=O)CC1(C(=O)OC)Oc2ccc(Br)cc2C(=O)N1c1cccc(Cl)c1Cl (stereo unspecified),0,0,0,0,-,?
Cc1cc(/C=C2\SC(=O)N(C)C2=O)c(C)n1-c1ccc(O)cc1,0.65µM,0.2µM,0.48µM,0.45µM,-,?
CC1=NN(c2ccccc2)C(=O)/C1=C\c1cn(C)c2ccccc12,0,0,9.5µM,0,0,?
O=C(Nc1cccc([N+](=O)[O-])c1)Nc1cccs1,0,0,27µM,0,0,0
Cc1c(CC(=O)N[C@@H](C)C(=O)O)c(=O)oc2c(C)c3occ(-c4ccccc4)c3cc12,0,0,0,0,-,0
CC(C)CCN1C(=O)c2ccc(C(=O)Nc3ccccc3C(=O)O)cc2C1=O,0,0,21µM,0,-,0
COc1ccc2cc(-c3[nH]ncc3CN3CCCCO3)ccc2c1,0,?,15µM,0,-,?
COc1cc(OC)c(OC)cc1/C=C1\SC(N2CCCCC2)=NC1=O,0,0,3.8µM,0,-,?
CC#CCCCC(=O)Nc1ccc(C(=O)O)cc1,0,0,0,0,0,?
COc1cccc(OC)c1C(=O)Nc1cccc(-c2ccc(N3CCOCC3)nn2)c1,0,1.8µM,1.5µM,?,-,?
NC1=NC(=O)/C(=C/c2cccs2)S1,0,-,?,0,0,0
SMILES,ELG1 genotox,Rab9 prom act,FLuc modulator,NPC1 promoter act,SMN2 splice up,ELG1 repair inh
O=C(Nc1ccc(-c2cn3c(n2)SCC3)cc1)c1ccco1,?,0.891µM,8.49µM,2.51µM,-,?
O=C(NCCc1ccccc1)c1ccc(CS(=O)Cc2cccc(Cl)c2)o1 (stereo unspecified),0,0,0,0,-,0
CCN1CCN(C(c2ccccc2)c2sc3nc(-c4ccco4)nn3c2O)CC1 (stereo unspecified),-,-,0,-,-,-
CC(NC(=O)c1noc2c1CCCCC2)c1ccccc1 (stereo unspecified),0,0,0,0,0,?
Cc1cc(C)cc(NC(=O)Nc2ccc3c(c2)CCC3)c1,0,?,0,?,-,?
O=C(CSc1nnc(-c2ccco2)n1Cc1ccccc1)NCc1ccccc1,0,0,0,0,0,21µM
CN(C)C(=O)c1ccc(NC(=O)COC(=O)/C=C/c2cccs2)cc1,0,0,0,0,-,0
Nc1nnc(-c2ccc(Cl)c(Cl)c2)s1,0,0,?,0,0,?
Cc1nc2cc(-c3ccccc3)[nH]n2c(=O)c1C,21µM,?,13µM,0,-,?
CCN(CC)c1ccc(NC(=O)c2cccnc2)cc1,-,-,?,-,0,-
O=C(O)c1ccccc1-c1ccccc1C(=O)Nc1cccc(-c2nc3ccccc3o2)c1,0,0,8.5µM,0,-,0
N#C/C(=C/c1ccc(N2CCCCCC2)o1)c1ccc(Cl)cc1,?,4µM,9.5µM,0,0,?
CC/C(=N\NC(=O)OC)c1ccc(OC(F)F)cc1,0,0,0,0,0,0
COc1cccc(-c2cc(C(=O)N/N=C/c3ccco3)c3ccccc3n2)c1,0,0,3.38µM,0,-,0
CCCCNC(=O)CCC(=O)Nc1ccc2nc(N3CCOCC3)cc(C)c2c1,0,?,15µM,?,0,?
COc1ccc(Nc2nc(N3CCOCC3)nc(N3CCOCC3)n2)c(OC)c1,0,0,0,0,-,?
O=C(Nc1nccs1)c1cccnc1Cl,0,0,0,0,-,0
Cc1ccc(S(=O)(=O)N2CCCCC2)cc1NC(=O)c1cncc(Br)c1,0,0,0,0,-,5.8µM
O=C(CNC(=O)c1ccccc1F)Nc1ccc2c(c1)CCC2,?,?,0,?,-,?
C[C@H](CO)N1C[C@H](C)[C@@H](CN(C)C(=O)Nc2ccccc2)Oc2ccc(NC(=O)Nc3ccc(C(F)(F)F)cc3)cc2C1=O,0,-,-,-,-,0
CCOC(=O)c1csc(COc2ccc(OC)cc2)n1,0,0.447µM,?,0.447µM,-,?
COc1ccc(NC(=O)Nc2cccc3c2O[C@H](CN(C)C(=O)Nc2ccc(OC)cc2)[C@@H](C)CN([C@H](C)CO)C3=O)cc1,0,-,-,-,-,9.2µM
O=[N+]([O-])c1cccc(OCc2cn3cccnc3n2)c1,0,0,0,0,0,?
COc1cccc(NC2=C(C#N)C(=O)NC(c3cccc(OC)c3O)S2)c1 (stereo unspecified),0,0,?,0,-,0
Cc1ccc(S(=O)(=O)NCC(=O)N2CCc3ccccc3C2)cc1,0,0,0,0,-,0
O=C1CC(C(=O)Nc2ccccc2)C2(CCCC2)O1 (stereo unspecified),0,0,0,0,0,0
NC(=O)Cn1c(=O)n(CCCCCC(=O)NCc2ccc(F)cc2)c(=O)c2sccc21,-,-,0,-,0,-
